According to PubChem BioAssay AID1159580 (chemical genetic matrix, 2015):
Several values for one entry are separate records, joined by “and”; a condition that tells them apart may be missing. Equal values may be shown once. In all, about 5,500 compounds went through this assay and about 2,000 (36%) were called active. Inconclusive results (about 18%) are left out. No stated cut-off is given here; in the data, active means normalized growth mostly below about 0.91 (no sharp cut-off); inconclusive means no clear call, values can overlap the other calls; inactive means mostly above about 0.92. Some of the results follow.

Test: chemical genetic growth profiling, strain panel (AID 1159580);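 further: tested at 20 µM; growth read once vehicle control cultures reached saturation at 30 °C; 1 = growth at the plate median or of vehicle wells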
Details: growth OD

Measured: normalized growth

NCCCCC(=O)O
inactive: S. cerevisiae deletion strains, locus YKL009W, strain mrt4, stronger effect = lower value 1.01 | S. cerevisiae deletion strains, locus YKL068W, stronger effect = lower value 1 | S. cerevisiae deletion strains, locus YKL085W, strain MDH1 (second series), stronger effect = lower value 1.04 | S. cerevisiae deletion strains, locus YKL085W, strain MDH1, stronger effect = lower value 1.04 | S. cerevisiae deletion strains, locus YKL160W, strain elf1, stronger effect = lower value 1.03 | S. cerevisiae deletion strains, locus YKL190W, strain CNB1, stronger effect = lower value 1.02 | S. cerevisiae deletion strains, locus YKR001C, strain vps1, stronger effect = lower value 0.996 | S. cerevisiae deletion strains, locus YKR026C, strain gcn3, stronger effect = lower value 1.02 | S. cerevisiae deletion strains, locus YKR091W, strain srl3, stronger effect = lower value 1.02 | S. cerevisiae deletion strains, locus YLL001W, strain dnm1, stronger effect = lower value 1.01 | S. cerevisiae deletion strains, locus YLL026W, stronger effect = lower value 1.01 | S. cerevisiae deletion strains, locus YLL041C, strain sdh2, stronger effect = lower value 1.01 | S. cerevisiae deletion strains, locus YLR027C, strain aat2, stronger effect = lower value 1.02 | S. cerevisiae deletion strains, locus YLR039C, strain RIC1, stronger effect = lower value 1.06 | S. cerevisiae deletion strains, locus YLR058C, strain SHM2, stronger effect = lower value 1.03 | S. cerevisiae deletion strains, locus YLR102C, strain apc9, stronger effect = lower value 0.999 | S. cerevisiae deletion strains, locus YLR113W, strain HOG1, stronger effect = lower value 1 | S. cerevisiae deletion strains, locus YLR221C, strain rsa3, stronger effect = lower value 1 | S. cerevisiae deletion strains, locus YLR258W, strain gsy2, stronger effect = lower value 1.02 | S. cerevisiae deletion strains, locus YLR262C, strain YPT6 (second series), stronger effect = lower value 1.03 | S. cerevisiae deletion strains, locus YLR262C, strain YPT6, stronger effect = lower value 1.09 | S. cerevisiae deletion strains, locus YLR268W, strain sec22, stronger effect = lower value 1 | S. cerevisiae deletion strains, locus YLR320W, strain mms22, stronger effect = lower value 1.03 | S. cerevisiae deletion strains, locus YLR330W, strain CHS5, stronger effect = lower value 1.02 | S. cerevisiae deletion strains, locus YLR342W, strain FKS1 (second series), stronger effect = lower value 1.01 | S. cerevisiae deletion strains, locus YLR342W, strain FKS1, stronger effect = lower value 1.02 | S. cerevisiae deletion strains, locus YLR357W, strain rsc2, stronger effect = lower value 1.04 | S. cerevisiae deletion strains, locus YLR370C, strain arc18, stronger effect = lower value 1.02 | S. cerevisiae deletion strains, locus YLR371W, strain rom2, stronger effect = lower value 0.995 | S. cerevisiae deletion strains, locus YLR384C, strain iki3, stronger effect = lower value 1.03 | S. cerevisiae deletion strains, locus YLR418C, strain cdc73, stronger effect = lower value 1.02 | S. cerevisiae deletion strains, locus YML016C, strain PPZ1, stronger effect = lower value 1.03 | S. cerevisiae deletion strains, locus YML032C, strain rad52, stronger effect = lower value 0.979 | S. cerevisiae deletion strains, locus YML120C, strain ndi1, stronger effect = lower value 1.01 | S. cerevisiae deletion strains, locus YML124C, strain tub3, stronger effect = lower value 0.987 | S. cerevisiae deletion strains, locus YMR058W, strain fet3, stronger effect = lower value 1.02 | S. cerevisiae deletion strains, locus YMR078C, strain ctf18, stronger effect = lower value 0.983 | S. cerevisiae deletion strains, locus YMR125W, strain sto1, stronger effect = lower value 1 | S. cerevisiae deletion strains, locus YMR129W, stronger effect = lower value 1.02 | S. cerevisiae deletion strains, locus YMR205C, strain PFK2, stronger effect = lower value 1.03 | S. cerevisiae deletion strains, locus YMR223W, strain ubp8, stronger effect = lower value 0.976 | S. cerevisiae deletion strains, locus YMR231W, strain pep5, stronger effect = lower value 1.01 | S. cerevisiae deletion strains, locus YMR263W, strain SAP30, stronger effect = lower value 1.03 | S. cerevisiae deletion strains, locus YMR307W, strain GAS1, stronger effect = lower value 1.04 | S. cerevisiae deletion strains, locus YNL067W, strain RPL9B, stronger effect = lower value 1.04 | S. cerevisiae deletion strains, locus YNL071W, strain lat1, stronger effect = lower value 1.01 | S. cerevisiae deletion strains, locus YNL128W, strain TEP1, stronger effect = lower value 1.02 and 1.01 | S. cerevisiae deletion strains, locus YNL153C, strain GIM3, stronger effect = lower value 1.02 | S. cerevisiae deletion strains, locus YNL175C, strain NOP13, stronger effect = lower value 1.03 | S. cerevisiae deletion strains, locus YNL183C, strain NPR1, stronger effect = lower value 0.894 | S. cerevisiae deletion strains, locus YNL197C, strain WHI3, stronger effect = lower value 1.01 | S. cerevisiae deletion strains, locus YNL209W, strain ssb2, stronger effect = lower value 1.02 | S. cerevisiae deletion strains, locus YNL224C, strain SQS1, stronger effect = lower value 1 | S. cerevisiae deletion strains, locus YNL233W, strain BNI4, stronger effect = lower value 1.03 | S. cerevisiae deletion strains, locus YNL248C, strain rpa49, stronger effect = lower value 1.01 | S. cerevisiae deletion strains, locus YNL250W, strain rad50, stronger effect = lower value 1 | S. cerevisiae deletion strains, locus YNL271C, strain bni1, stronger effect = lower value 0.99 | S. cerevisiae deletion strains, locus YNL298W, strain CLA4, stronger effect = lower value 0.99 | S. cerevisiae deletion strains, locus YNL307C, strain MCK1, stronger effect = lower value 0.987 | S. cerevisiae deletion strains, locus YNL322C, strain KRE1 (second series), stronger effect = lower value 1.02 | S. cerevisiae deletion strains, locus YNL322C, strain KRE1, stronger effect = lower value 1.02 | S. cerevisiae deletion strains, locus YNR049C, strain mso1, stronger effect = lower value 1.01 | S. cerevisiae deletion strains, locus YNR052C, strain pop2, stronger effect = lower value 0.993 | S. cerevisiae deletion strains, locus YOL006C, strain TOP1, stronger effect = lower value 1.08 | S. cerevisiae deletion strains, locus YOL012C, strain htz1 0.929 | S. cerevisiae deletion strains, locus YOL147C, strain pex11, stronger effect = lower value 0.99 | S. cerevisiae deletion strains, locus YOR001W, strain rrp6, stronger effect = lower value 1.03 | S. cerevisiae deletion strains, locus YOR061W, strain CKA2, stronger effect = lower value 1.02 | S. cerevisiae deletion strains, locus YOR069W, strain VPS5, stronger effect = lower value 1.01 | S. cerevisiae deletion strains, locus YOR070C, strain gyp1, stronger effect = lower value 1.02 | S. cerevisiae deletion strains, locus YOR080W, strain dia2, stronger effect = lower value 1.02 | S. cerevisiae deletion strains, locus YOR083W, strain WHI5 (second series), stronger effect = lower value 1.05 | S. cerevisiae deletion strains, locus YOR083W, strain WHI5, stronger effect = lower value 1.02 | S. cerevisiae deletion strains, locus YOR106W, strain vam3, stronger effect = lower value 1.02 | S. cerevisiae deletion strains, locus YOR136W, strain idh2, stronger effect = lower value 0.982 | S. cerevisiae deletion strains, locus YOR144C, strain elg1, stronger effect = lower value 0.999 | S. cerevisiae deletion strains, locus YOR184W, strain ser1, stronger effect = lower value 0.984 | S. cerevisiae deletion strains, locus YOR231W, strain MKK1, stronger effect = lower value 0.988 | S. cerevisiae deletion strains, locus YOR265W, strain rbl2, stronger effect = lower value 1.02 | S. cerevisiae deletion strains, locus YOR270C, strain vph1, stronger effect = lower value 1.05 | S. cerevisiae deletion strains, locus YOR290C, strain snf2, stronger effect = lower value 1.01 | S. cerevisiae deletion strains, locus YOR316C, strain cot1, stronger effect = lower value 0.992 | S. cerevisiae deletion strains, locus YPL051W, strain arl3, stronger effect = lower value 1.01 | S. cerevisiae deletion strains, locus YPL055C, strain LGE1, stronger effect = lower value 1.05 and 0.99 | S. cerevisiae deletion strains, locus YPL078C, strain atp4, stronger effect = lower value 1.03 | S. cerevisiae deletion strains, locus YPL106C, strain sse1, stronger effect = lower value 1.03 | S. cerevisiae deletion strains, locus YPL240C, strain hsp82, stronger effect = lower value 1.01 | S. cerevisiae deletion strains, locus YPL241C, strain CIN2, stronger effect = lower value 0.963 | S. cerevisiae deletion strains, locus YPL256C, strain CLN2, stronger effect = lower value 0.965 | S. cerevisiae deletion strains, locus YPR119W, strain clb2, stronger effect = lower value 0.989 | S. cerevisiae deletion strains, locus YPR141C, strain kar3, stronger effect = lower value 0.98 | S. cerevisiae deletion strains, locus YPR163C, strain tif3, stronger effect = lower value 0.982 | S. cerevisiae deletion strains, locus YPR167C, strain met16, stronger effect = lower value 0.989 | S. cerevisiae deletion strains, strain wtn01, stronger effect = lower value 1 | S. cerevisiae strains, strain wild type, stronger effect = lower value 1.01
